HP1b binding inh: HP1-beta chromodomain-methylated histone interaction inhibition. P83916. AlphaScreen HP1-beta / biotin-H3K9me3 peptide binding. Potency, µM (highest dose often 114 µM), inactives show top-dose activity change, negative = inhibition, usual class: inhibitors. 390,000 tested, 0.56% active; note: potency is the fitted concentration of half-maximal effect; nearly all actives have a fitted effect of over 70% in size
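AlphaScreen: HP1-beta (50 nM) preformed 30 min with biotin-H3(1-18)K9me3 peptide (50 nM) in PBS pH 7.4, 0.01% Tween-20. Compound added for 30 min at RT, then streptavidin donor/nickel chelate acceptor beads (10 ug/mL) for 30 min.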
JMJD2A Tudor inh: JMJD2A Tudor domain (human) inhibition. AlphaScreen JMJD2A-Tudor / H3K4me3 peptide binding. Potency, µM (series often up to 114 µM), without a hit: top-dose activity change, negative = inhibition, hits mostly inhibitors. 390,000 tested, 4.4% active; note: potency is the fitted concentration of half-maximal effect; % is set by controls: 0 for no effect and ±100 for the full control effect; nearly all actives have a fitted effect of over 50% in size
Target sequence (O75164 whole entry, looked up, the tested form may be a part): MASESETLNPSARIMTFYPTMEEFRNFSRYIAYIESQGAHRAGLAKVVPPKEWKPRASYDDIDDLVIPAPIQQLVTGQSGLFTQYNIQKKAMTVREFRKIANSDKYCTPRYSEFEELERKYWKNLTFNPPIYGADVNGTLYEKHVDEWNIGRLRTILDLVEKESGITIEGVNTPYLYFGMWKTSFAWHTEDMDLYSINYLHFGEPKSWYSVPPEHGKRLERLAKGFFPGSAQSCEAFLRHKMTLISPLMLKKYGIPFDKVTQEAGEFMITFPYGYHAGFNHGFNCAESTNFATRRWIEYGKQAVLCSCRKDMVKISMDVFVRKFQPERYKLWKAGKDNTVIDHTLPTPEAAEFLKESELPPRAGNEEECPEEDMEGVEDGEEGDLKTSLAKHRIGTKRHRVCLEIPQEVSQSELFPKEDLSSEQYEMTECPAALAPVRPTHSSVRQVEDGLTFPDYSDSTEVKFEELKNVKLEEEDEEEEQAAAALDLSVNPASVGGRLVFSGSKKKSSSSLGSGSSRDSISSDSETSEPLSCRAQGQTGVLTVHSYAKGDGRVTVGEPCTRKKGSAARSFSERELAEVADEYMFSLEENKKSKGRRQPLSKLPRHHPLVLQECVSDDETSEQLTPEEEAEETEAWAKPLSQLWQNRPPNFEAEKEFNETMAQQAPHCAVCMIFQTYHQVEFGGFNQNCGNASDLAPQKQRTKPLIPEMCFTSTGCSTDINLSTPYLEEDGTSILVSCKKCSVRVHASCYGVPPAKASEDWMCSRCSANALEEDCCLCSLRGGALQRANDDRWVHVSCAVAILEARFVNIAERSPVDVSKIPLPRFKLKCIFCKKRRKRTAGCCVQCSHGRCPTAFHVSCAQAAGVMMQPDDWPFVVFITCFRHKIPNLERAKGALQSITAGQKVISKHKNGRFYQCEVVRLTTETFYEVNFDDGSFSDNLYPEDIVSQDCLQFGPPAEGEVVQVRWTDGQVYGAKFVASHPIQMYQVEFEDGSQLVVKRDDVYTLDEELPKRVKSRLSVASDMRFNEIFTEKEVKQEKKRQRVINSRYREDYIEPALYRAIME
BAZ2B block: inhibitors of human BAZ2B bromodomain. Q9UIF8. Potency, µM (highest dose often 114 µM), for the others: at the top dose activity change, negative = inhibition, actives largely listed as inhibitors. 360,000 tested, 4.4% active. AlphaScreen BAZ2B-H3K14Ac peptide displacement. AID 504333; note: potency is the fitted concentration of half-maximal effect; % is set by controls: 0 for no effect and ±100 for the full control effect; nearly all actives have a fitted effect of over 60% in size
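Multi-concentration screen (max 110 uM) measuring displacement of acetylated histone H3 peptide from BAZ2B by AlphaScreen, using 50 nM protein, 50 nM peptide and 10 ug/mL streptavidin donor plus Ni-chelate acceptor beads.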
CtBP-E1A inh: blocks the CtBP interaction with E1A; 340,000 tested, 0.49% active; activity change, % (test concentration not listed); AlphaScreen GST-E1A/His-CtBP binding, 1536-well; active compounds read low; in the data active = activity change below about -65%; inconclusive = mostly about -30% to -63%; note: % is set by controls: 0 for no effect and ±100 for the full control effect
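AlphaScreen with 125 nM GST-E1A and 125 nM His-CtBP (5X stocks) in Tris pH 8.0, 300 mM NaCl, BSA, Tween 20, TCEP. Compounds preincubated 2 h at 37 deg C, then glutathione donor/nickel acceptor beads added for 1 h at 37 deg C in dark.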
G9a inh: blocks human histone lysine methyltransferase G9a | G9a H3K9 monomethylation, AlphaScreen, 2 h | Potency, µM (doses to about 102 µM), inactives show at the highest dose activity, negative = inhibition, actives largely listed as inhibitors | 350,000 tested, 8.8% active; note: potency is the fitted concentration of half-maximal effect; % is set by controls: 0 for no effect and ±100 for the full control effect; nearly all actives have a fitted effect of over 75% in size
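Chemiluminescent proximity detection of H3K9 monomethylation, read after 10 min bead incubation in the dark. Reaction: 20 nM G9a, 500 nM biotin-H3K9 peptide, 20 uM SAM cofactor, 2 h, room temperature, following 15 min enzyme-compound preincubation.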
Six1-Eya2 inh: Six1/Eya2 interaction inhibition; AlphaScreen GST-Six1/His-Eya2 binding, biochemical; active compounds read low; activity change, % (concentration not given with the values); 360,000 tested, 0.56% active; AID 651725; in the data active = activity change below about -65%; inconclusive = mostly about -30% to -63%; note: % is set by controls: 0 for no effect and ±100 for the full control effect
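AlphaScreen luminescence read after one hour at 37 °C in darkness. Pin-transferred compounds met GST-Six1 and His-Eya2 protein (5X stock 250 nM/500 nM) plus glutathione donor and Ni-chelate acceptor beads (5X, 50 ug/mL).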
Active calls of the source: *; ? = inconclusive; . = no result given; ! = not active in a repeat; [ ] = another dose, or the depositor's remark. Rows were chosen to be rich in hits. Some 10% of all compounds tested hit in one or more screens of this group. Unless noted, calls come from the whole dose curve; as a rule, active = well fitted inhibition curve with a large enough effect; inconclusive = small, poorly fitted or top-dose-only effect; inactive = no such curve, though single readings can be large or run the other way.

SMILES | HP1b binding inh | JMJD2A Tudor inh | BAZ2B block | CtBP-E1A inh | G9a inh | Six1-Eya2 inh
O=C1CN(C(=O)COc2ccc(Br)cc2F)c2ccccc2N1 | 22% | -17% | 9% | 0 | 45µM* | 7
COc1ccc(N2CCN(c3ncnc4scc(-c5ccc(F)cc5)c34)CC2)cc1 | ? | 22µM* | 7.9µM* | -22 | 10µM* | ?
COC(=O)c1c(N2C(=O)CC(Sc3ccccc3C(=O)O)C2=O)sc2c1CCCC2 (stereo unspecified) | 7% | -29% | 50µM* | -6 | 1.4µM* | -7
O=S(=O)(c1ccccc1F)N1CCN(c2nc(-c3cccnc3)nc3ccccc23)CC1 | 46% | -34% | -9% | . | 14%[12.7 µM] | -18
N#CC1=C(N)N2C(=C(C#N)C1c1ccccc1)Sc1ccccc12 (stereo unspecified) | . | . | -1% | . | ? | .
O=C(/C=C/c1ccncc1)c1ccc(NC(=O)c2ccccc2F)cc1 | -2%[57 µM] | 56µM* | 50µM* | 0 | 14µM* | 12
O=C1c2cccc(O)c2C(=O)c2c(O)cc(CO)cc21 | 20% | -19% | . | -18 | . | -19
CCOc1ccc(CN(C)C(=O)c2cccc(S(=O)(=O)Nc3ccccc3OC)c2)cc1OC | . | . | . | 0 | . | -1
C=CCNc1sc(C(=O)c2ccccc2)c(N)c1-c1nc2ccccc2s1 | 25µM* | ? | ? | ? | 22µM* | ?
COc1ccc(C(=O)OC/C(O)=C(\C#N)c2nc3ccccc3[nH]2)cc1S(=O)(=O)N1CCOCC1 | 30% | -10% | 2% | ? | 79µM* | ?
CCc1ccc(S(=O)(=O)c2nnn3c2nc(NCCc2ccccc2)c2sccc23)cc1 | 7% | -15% | -17% | . | 8%[59 µM] | .
CCOC(=O)c1c(C)oc2nc(C)nc(NCCCN3CCN(c4cc(Cl)ccc4C)CC3)c12 | 10% | -28% | -18%[57.1 µM] | . | ? | .
CC(CN1CCN(Cc2ccccc2)CC1)c1ccccc1 (stereo unspecified) | -8% | 89µM* | -8% | . | 22%[0.501 µM] | 8
Cc1cccc(OCCSc2nc3ccccc3n2CC(=O)N2CCOCC2)c1 | 42% | -9% | 5% | . | -14%[59 µM] | .
Fc1ccc(NCc2cn3ccccc3n2)cc1 | 16% | -34% | 50µM* | -1 | -37%[59 µM] | 0
CCOC(=O)N1CCN(S(=O)(=O)c2ccc(C(=O)N(CCCN(C)C)c3nc4ccc(CC)cc4s3)cc2)CC1 | 8% | ? | -36% | -23 | ? | -14
Cc1cc(C)nc(/N=C(\N)Nc2ccc3c(c2)OCCO3)n1 | 55% | -15% | 15% | -4 | -8% | -5
Cc1cc(Cl)ccc1OCC(=O)N(Cc1ccco1)Cc1ccccc1F | 93% | 15% | 64% | . | 67%[59 µM] | .
Cn1c(=O)c2c(nc(CN3CCN(c4ccccc4F)CC3)n2Cc2ccccc2F)n(C)c1=O | 23% | -14% | . | . | 2%[59 µM] | .
Cc1cc(C)cc(-n2c(SCC(=O)Nc3cccc(F)c3)nc3c([nH]c4ccccc43)c2=O)c1 | 25%[57 µM] | -1% | 0% | . | 2%[59 µM] | .
Cc1ccccc1NC(=O)CSC(N)=O | 38% | -4% | -16% | 9 | ? | 15
O=C(O)C1=C[C@H](c2ccc(F)cc2)C[C@H](OCCCCO)O1 | 58% | -24% | 79µM* | 19 | -28%[12.7 µM] | -8
COc1ccc(CN2C(=O)C(NC(=O)c3ccc(C)cc3)(C(F)(F)F)N=C2c2ccccc2)cc1 (stereo unspecified) | 8% | -29% | -29% | . | 5%[59 µM] | .
CCN(CC(=O)Nc1cccc(S(=O)(=O)N(C)c2ccccc2)c1)Cc1ccccc1 | 29% | -12% | 32% | 3 | 9%[12.7 µM] | 2
Cc1ccc(C(=O)Oc2cc(-c3ccccc3)no2)cc1 | 35% | 5% | -2% | 4 | 4% | -1
SMILES | HP1b binding inh | JMJD2A Tudor inh | BAZ2B block | CtBP-E1A inh | G9a inh | Six1-Eya2 inh
c1ccc(-c2csc(=Nc3cccnc3)n2CC2CCCO2)cc1 (stereo unspecified) | -11% | ? | ? | 0 | ? | -19
Nc1ccc(O)c2c(=O)cc(-c3ccccc3Cl)oc12 | 26% | -20% | -6% | -17 | 16µM*! | -11
CN1c2ccccc2C(C)(C)C12C=Cc1cc(O)ccc1O2 (stereo unspecified) | ? | 45µM* | 45µM* | 2 | . | -23
Cc1ccc(C)c(S(=O)(=O)ON2C(=O)c3ccccc3C2=O)c1 | 32µM* | ? | -6% | 8 | 7.9µM* | 1
CC(C)C[C@@H](CN)NC(=O)c1nc[nH]c1C(=O)N[C@@H](Cc1c[nH]c2ccccc12)C(=O)CNC[C@H](C)NC(=O)c1nc[nH]c1C(=O)N[C@@H](C)C(=O)O | 14% | 56µM* | . | -15 | . | -22
COc1cc(-c2nnn(CC(=O)Nc3ccc(OC(F)(F)F)cc3)n2)cc(OC)c1OC | 27% | 4% | -16% | . | 7%[59 µM] | .
COc1ccc(CCNC(=O)CN(c2ccccc2)S(=O)(=O)N(C)C)cc1OC | 22% | -8% | -13% | . | -38%[59 µM] | .
COc1cc2c(cc1OC)-c1cc(Nc3ccc(N(C)C)cc3)nc(=O)n1CC2 | -36% | ? | ? | -69* | 14µM* | -69*
O=C(CNC1CCCCCC1)Nc1ccccc1N1CCCCC1 | ? | 1.4µM* | ? | 3 | ? | 2
CCOc1cc(CN2CCN(c3ccc(C(C)=O)cc3)CC2)ccc1OC | ? | 1.4µM* | 56µM* | -15 | 32µM* | -4
Cc1cc(N2CCN(C)CC2)nc2ccc(NC(=S)N3CCN(c4ccc(F)cc4)CC3)cc12 | 14% | -24%[11.4 µM] | -31% | -19 | -20%[59 µM] | -1
Cc1cc(OCCCN2CCCC2)ccc1Cl | 18% | -12% | 5% | . | -15% | 9
CC(C)OC(=O)c1cc2c(ccn2C)n1CC(=O)N(Cc1ccccc1)c1ccc(F)cc1 | ? | 18µM* | 40µM* | -13 | 28µM* | 0
COc1ccc(/C=C2\SC(=S)N(Cc3cccnc3)C2=O)cc1C | -51% | ? | 10µM* | -7 | 11µM* | -3
COc1cccc(N2CCN(c3ccc4nnc(CCC(=O)Nc5ccc(OC)c(OC)c5)n4n3)CC2)c1 | 18% | -22% | ? | -11 | 5% | -6
COc1ccc(-c2ccc(C(=O)NCc3ccncc3)c3occc23)c(C)c1 | . | . | . | -5 | . | -10
